Laboratory results as given in PubChem BioAssay (Tox21).
Results filed as inconclusive are left out. Activity calls are given as the source filed them. Unless noted, calls follow the shape of the full dose curve.

Columns and labels:
[1] = Nuclear factor erythroid 2-related factor 2/antioxidant responsive element (Nrf2/ARE) small molecule agonists: qHTS cell viability counter screen in human keratinocytes (AID 1919968; active = well fitted curve in the direction sought with a large enough effect in the repeat runs; an effect the other way counts as inactive or inconclusive; also: nearly all actives have a fitted effect of over 55% in size)
Outline: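 KeratinoSens HaCaT cells, 1,500/well, preincubated 5 h, then exposed to compounds in DMSO for 23 h at 37 C/5% CO2. Viability read as CellTiter-Fluor fluorescence after 1 h, in the same wells as the ARE-luciferase read.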

[2] = Nuclear factor erythroid 2-related factor 2/antioxidant responsive element (Nrf2/ARE) small molecule agonists: luciferase reporter gene qHTS assay in human keratinocytes (AID 1919969); also: nearly all actives have a fitted effect of over 35% in size; also: potency is read from the fitted curve at half-maximal effect
[3] = target: Gonadotropin-releasing hormone receptor (Homo sapiens) (UniProt P30968); test: Human gonadotropin-releasing hormone receptor (GnRHR) small molecule agonists, calcium flux assay in GnRHR-HEK293 cells (AID 1920063); also: nearly all actives have a fitted effect of over 35% in size
Sequence of Gonadotropin-releasing hormone receptor (Homo sapiens) (P30968 whole entry, looked up): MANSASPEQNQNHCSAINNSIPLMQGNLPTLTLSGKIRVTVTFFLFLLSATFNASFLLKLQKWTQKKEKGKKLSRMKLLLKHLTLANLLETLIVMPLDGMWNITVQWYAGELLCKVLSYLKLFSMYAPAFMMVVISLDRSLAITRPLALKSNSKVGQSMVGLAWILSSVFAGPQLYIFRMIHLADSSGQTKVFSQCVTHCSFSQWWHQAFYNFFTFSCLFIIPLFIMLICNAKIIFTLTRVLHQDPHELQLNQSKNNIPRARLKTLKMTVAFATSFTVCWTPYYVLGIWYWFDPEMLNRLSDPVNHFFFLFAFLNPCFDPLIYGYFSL
Outline: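 HEK293 cells stably expressing human GnRHR were dye-loaded for 1 h at 37 C. Compound was added in agonist mode and fluorescence (Ex/Em 480/540) recorded kinetically for 3 min. Fifteen concentrations, triplicates.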

[4] = target: KiSS-1 receptor (Homo sapiens) (UniProt Q969F8); test: Human kisspeptin (KISS1R) small molecule agonists, calcium flux assay in KISS1R-HEK293 cells (AID 1920064; active = well fitted curve in the direction sought with a large enough effect in the repeat runs; an effect the other way counts as inactive or inconclusive)
Sequence of KiSS-1 receptor (Homo sapiens) (Q969F8 whole entry, looked up): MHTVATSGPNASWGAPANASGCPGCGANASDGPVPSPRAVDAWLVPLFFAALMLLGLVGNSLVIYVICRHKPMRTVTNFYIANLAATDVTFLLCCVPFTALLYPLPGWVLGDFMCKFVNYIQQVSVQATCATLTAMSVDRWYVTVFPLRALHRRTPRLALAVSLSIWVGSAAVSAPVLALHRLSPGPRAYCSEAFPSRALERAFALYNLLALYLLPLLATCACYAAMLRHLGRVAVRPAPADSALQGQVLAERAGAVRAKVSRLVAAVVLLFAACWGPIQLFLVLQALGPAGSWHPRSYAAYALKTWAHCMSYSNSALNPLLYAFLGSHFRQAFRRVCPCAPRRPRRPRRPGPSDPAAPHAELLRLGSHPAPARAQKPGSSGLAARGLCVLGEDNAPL
Outline: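 HEK293 cells stably expressing human KISS1R were loaded with calcium dye for 1 h at 37 C, then given compound; fluorescence (Ex/Em 480/540) was read kinetically for 3 min. Fifteen concentrations, triplicate.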

[5] = G protein-coupled receptor (GPCR) small molecule agonists, calcium flux assay: HEK293 wild type cell line counter screen (AID 1920065)
Outline: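 Wild-type HEK293 cells plated 18 h, loaded with calcium dye 1 h at 37 C, then compounds added in agonist mode (ATP as positive control). Kinetic fluorescence Ex/Em 480/540 recorded 3 min at 1 sec intervals; 15 concentrations, triplicate.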

[6] = p53 small molecule agonists, cell-based qHTS assay with human liver microsomes: qHTS cell viability counter screen (AID 1963579); also: nearly all actives have a fitted effect of over 45% in size; also: potency is read from the fitted curve at half-maximal effect
Outline: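 Seed p53RE-bla cells at 4,000 per well; incubate 5 h at 37 C; add compound, human liver microsomes and NADPH; incubate 16 h at 37 C; add CellTiter-Glo; after 30 min at room temperature, read luminescence.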

[7] = p53 small molecule agonists, cell-based qHTS assay with rat liver microsomes: qHTS cell viability counter screen (AID 1963580); also: nearly all actives have a fitted effect of over 45% in size
Outline: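 HCT-116 p53RE-bla, 4,000 cells/well, 5 h pre-incubation; cpd + rat liver microsomes 0.5 mg/mL + NADPH 0.5 mg/mL (final); 16 h, 37 C; CellTiter-Glo, 30 min RT; luminescence.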

[8] = p53 small molecule agonists, cell-based qHTS assay: qHTS cell viability counter screen (AID 1963581); also: nearly all actives have a fitted effect of over 45% in size
Outline: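 p53RE-bla HCT-116 cells, compounds added 5 h after plating and incubated 16 h at 37 C. Cytotoxicity measured in the same wells as intracellular ATP by CellTiter-Glo luminescence after 30 min at room temperature.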

[9] = target: Beta-2 adrenergic receptor (Homo sapiens) (UniProt P07550); test: Adrenergic beta2 receptor (ADRB2) small molecule antagonists, cell-based qHTS assay (AID 1963592); also: series mostly up to about 92 µM; nearly all actives have a fitted effect of over 50% in size
Sequence of Beta-2 adrenergic receptor (Homo sapiens) (P07550 whole entry, looked up): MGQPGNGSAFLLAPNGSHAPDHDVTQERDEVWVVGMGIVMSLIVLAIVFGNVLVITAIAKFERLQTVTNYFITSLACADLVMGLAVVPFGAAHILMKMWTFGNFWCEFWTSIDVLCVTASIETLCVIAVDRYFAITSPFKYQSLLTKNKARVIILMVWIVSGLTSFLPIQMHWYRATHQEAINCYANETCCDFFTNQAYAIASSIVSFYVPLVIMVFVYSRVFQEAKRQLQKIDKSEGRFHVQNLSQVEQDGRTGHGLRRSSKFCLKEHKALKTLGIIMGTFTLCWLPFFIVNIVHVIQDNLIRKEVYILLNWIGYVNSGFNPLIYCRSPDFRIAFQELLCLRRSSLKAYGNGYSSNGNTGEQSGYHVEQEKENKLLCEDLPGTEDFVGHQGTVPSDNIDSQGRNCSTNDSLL
Outline: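 Cells (CHO, stable ADRB2 overexpression) incubated 18-20hr at 37C; compounds added from DMSO; agonist mix (1nM isoproterenol, 100uM IBMX, 25uM Ro-20-1724) added; 0.5hr RT; d2-cAMP and anti-cAMP-cryptate added; 1hr RT; 665/615 nm read.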

[10] = target: D(2) dopamine receptor (Homo sapiens) (UniProt P14416); test: Dopamine D2 receptor (DRD2) small molecule agonists, cell-based qHTS assay (AID 1963594); also: nearly all actives have a fitted effect of over 35% in size
Sequence of D(2) dopamine receptor (Homo sapiens) (P14416 whole entry, looked up): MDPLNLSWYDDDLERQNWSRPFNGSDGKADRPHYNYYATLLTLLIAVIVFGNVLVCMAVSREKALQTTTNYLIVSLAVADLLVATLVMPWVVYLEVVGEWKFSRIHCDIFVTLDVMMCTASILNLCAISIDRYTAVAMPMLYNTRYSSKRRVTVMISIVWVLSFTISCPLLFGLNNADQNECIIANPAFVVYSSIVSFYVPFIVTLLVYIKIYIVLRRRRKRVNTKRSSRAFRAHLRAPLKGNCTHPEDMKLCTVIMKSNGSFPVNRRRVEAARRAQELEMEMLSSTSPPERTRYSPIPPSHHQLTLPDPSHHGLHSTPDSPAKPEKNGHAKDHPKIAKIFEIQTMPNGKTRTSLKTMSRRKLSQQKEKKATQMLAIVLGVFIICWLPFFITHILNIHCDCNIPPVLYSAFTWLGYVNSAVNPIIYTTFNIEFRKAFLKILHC
Outline: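 cAMP accumulation in DRD2-HEK293 cells measured by HTRF after 1 h detection; compounds added 10 min before NKH477 (200nM […]) forskolin-analogue stimulation, 30 min at room temperature, with Ro20-1724 present at 0.1 mM final.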

[11] = target: 5-hydroxytryptamine receptor 2A (Homo sapiens) (UniProt P28223); test: 5-hydroxytryptamine receptor 2A (HTR2A) small molecule antagonists, cell-based qHTS assay (AID 1963586); also: nearly all actives have a fitted effect of over 45% in size
Sequence of 5-hydroxytryptamine receptor 2A (Homo sapiens) (P28223 whole entry, looked up): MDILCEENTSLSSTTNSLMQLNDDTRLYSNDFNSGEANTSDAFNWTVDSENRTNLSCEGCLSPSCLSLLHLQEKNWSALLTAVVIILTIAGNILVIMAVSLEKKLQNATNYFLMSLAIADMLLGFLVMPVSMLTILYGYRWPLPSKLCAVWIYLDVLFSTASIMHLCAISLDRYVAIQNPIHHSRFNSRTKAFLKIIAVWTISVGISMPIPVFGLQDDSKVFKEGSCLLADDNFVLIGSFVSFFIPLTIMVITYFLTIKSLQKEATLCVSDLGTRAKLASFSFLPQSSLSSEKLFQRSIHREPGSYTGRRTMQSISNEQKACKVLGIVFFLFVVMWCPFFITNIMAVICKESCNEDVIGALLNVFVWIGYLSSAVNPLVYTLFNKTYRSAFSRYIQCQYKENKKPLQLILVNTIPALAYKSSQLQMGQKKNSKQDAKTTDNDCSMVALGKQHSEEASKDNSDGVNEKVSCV
Outline: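 Antagonist-mode intracellular calcium assay: DOI (4 nM) added after 5 min compound pre-incubation at room temperature to dye-loaded HTR2A-CHO cells. Fluorescence followed for 3 min, sampled every second.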

[12] = target: 5-hydroxytryptamine receptor 2A (Homo sapiens) (UniProt P28223); test: 5-hydroxytryptamine receptor 2A (HTR2A) small molecule agonists, cell-based qHTS assay (AID 1963587); also: nearly all actives have a fitted effect of over 30% in size
Outline: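 Kinetic calcium-flux fluorescence (2 min, 1 sec intervals) after compound addition in agonist mode. HTR2A-CHO cells were cultured 18 h, then dye-loaded 1 h at 37 C.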

[13] = target: Muscarinic acetylcholine receptor M1 (Homo sapiens) (UniProt P11229); test: Cholinergic receptor muscarinic 1 (CHRM1) small molecule antagonists, cell-based qHTS assay (AID 1963588); also: nearly all actives have a fitted effect of over 40% in size
Sequence of Muscarinic acetylcholine receptor M1 (Homo sapiens) (P11229 whole entry, looked up): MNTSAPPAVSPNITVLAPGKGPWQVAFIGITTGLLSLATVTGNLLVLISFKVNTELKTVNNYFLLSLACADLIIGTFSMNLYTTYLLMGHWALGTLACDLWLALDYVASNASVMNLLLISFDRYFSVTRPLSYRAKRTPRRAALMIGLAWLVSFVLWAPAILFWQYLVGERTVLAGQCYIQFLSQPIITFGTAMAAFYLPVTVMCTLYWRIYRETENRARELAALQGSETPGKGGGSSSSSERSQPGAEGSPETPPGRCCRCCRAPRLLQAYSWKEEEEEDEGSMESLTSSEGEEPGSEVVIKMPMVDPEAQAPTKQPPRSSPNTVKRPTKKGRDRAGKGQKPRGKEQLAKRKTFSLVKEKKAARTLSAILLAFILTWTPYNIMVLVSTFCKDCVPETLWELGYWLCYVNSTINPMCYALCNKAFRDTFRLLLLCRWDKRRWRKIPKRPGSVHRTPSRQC
Outline: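 CHRM1-CHO calcium-flux assay, antagonist mode. Cells were seeded 18 h, dye-loaded 1 h at 37 C and given compound for 5 min at RT, then acetylcholine was added at 50nM. FDSS fluorescence was read 3 min; 15 concentrations, three runs.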

[14] = target: Muscarinic acetylcholine receptor M1 (Homo sapiens) (UniProt P11229); test: Cholinergic receptor muscarinic 1 (CHRM1) small molecule agonists, cell-based qHTS assay (AID 1963589); also: nearly all actives have a fitted effect of over 35% in size
Outline: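 CHO cells stably expressing human CHRM1 were loaded with calcium dye for 1 h at 37 C, then compound was added in agonist mode. Intracellular calcium fluorescence was followed kinetically at 1 s intervals. Fifteen concentrations were tested in three independent runs.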

[15] = cAMP Responsive Elements (CRE) small molecule agonists, cell-based qHTS assay (AID 1963590)
Outline: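 CRE-bla HEK 293T cells, 2,000/well in DMEM with 10% dialyzed FBS and 25 mM HEPES, pre-incubated 18 h at 37 C, then exposed to compound 3 h at 37 C. Beta-lactamase reporter read with LiveBLAzer B/G FRET substrate after 2 h at room temperature.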

[16] = cAMP Responsive Elements (CRE) small molecule antagonists, cell-based qHTS assay (AID 1963591; active = well fitted inhibition curve with a large enough effect in the signal ratio in the repeat runs, not every such curve was filed as active; the % refers to the signal ratio)
Outline: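 CRE-bla HEK293T cells plated 18 h, then given compound plus NKH477 at 0.25 uM final for 3 h at 37C. Beta-lactamase reporter read with LiveBLAzer B/G FRET substrate after 2 h at room temperature.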

[17] = target: Beta-2 adrenergic receptor (Homo sapiens) (UniProt P07550); test: Adrenergic beta2 receptor (ADRB2) small molecule agonists, cell-based qHTS assay (AID 1963593);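 also: CHO cells stably overexpressing human ADRB2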
Outline: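 CHO cells stably over-expressing ADRB2 were plated overnight at 37C, then dosed with compounds plus a stimulation mix containing 100uM IBMX and 25uM Ro-20-1724 for 0.5hr at room temperature. cAMP was measured by HTRF competition, 1hr.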

[18] = target: D(2) dopamine receptor (Homo sapiens) (UniProt P14416); test: Dopamine D2 receptor (DRD2) small molecule antagonists, cell-based qHTS assay (AID 1963595; active = well fitted inhibition curve with a large enough effect in the signal ratio in the repeat runs, with a control signal flat; the % refers to the signal ratio)
Outline: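 Antagonism was scored as restored cAMP in HEK293-DRD2 cells. These cells were stimulated with 200 nM NKH477 and 12 nM quinpirole for 30 min at room temperature, in the presence of 0.1 mM Ro20-1724.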
% is scaled to controls: 0 for no effect and ±100 for the full control effect.

C[C@]12CC[C@H]3[C@@H](CCC4=CC(=O)CC[C@@]43C)[C@@H]1CC[C@@H]2O
inactive: Potency [1] | Potency [2] | Potency [3] | Potency [4] | Potency [5] | Potency [6] | Potency [7] | Potency [8] | Potency [9] | Potency [10]

O.O.O.O=C([O-])[C@H]([O-])[C@@H]([O-])C(=O)[O-].O=C([O-])[C@H]([O-])[C@@H]([O-])C(=O)[O-].[K+].[K+].[Sb+3].[Sb+3]
inactive: Potency [1] | Potency [3] | Potency [4] | Potency [5] | Potency [7] | Potency [11] | Potency [12] | Potency [13] | Potency [14] | Potency [15] | Potency [16] | Potency [9] | Potency [17] | Potency [10] | Potency [18]
active: Potency [2] 61.4 µM | Potency [6] 36.5 µM

CCCCc1ccccc1
inactive: Potency [1] | Potency [2] | Potency [3] | Potency [4] | Potency [5] | Potency [7] | Potency [8] | Potency [11] | Potency [12] | Potency [13] | Potency [14] | Potency [15] | Potency [16] | Potency [9] | Potency [17] | Potency [10] | Potency [18]

CCCSP(=O)(OCC)Oc1ccc(Br)cc1Cl (configuration not stated)
inactive: Potency [1] | Potency [2] | Potency [3] | Potency [4] | Potency [5] | Potency [6] | Potency [8] | Potency [11] | Potency [12] | Potency [14] | Potency [15] | Potency [16] | Potency [9] | Potency [10] | Potency [18]

NCC(CC(=O)O)c1ccc(Cl)cc1 (configuration not stated)
inactive: activity change, negative = cytotoxicity [1] 20.7% [at 0.349 µM] | activity, positive = activation [2] 2.43% [at 0.349 µM] | activity change [3] -1.11% [at 0.217 µM, active compounds read high] | activation [4] -1.08% [at 0.29 µM] | activation [5] 0.685% [at 0.217 µM] | activity change, negative = cytotoxicity [6] -3.85% [at 0.249 µM] | activity change, negative = cytotoxicity [7] 5.91% [at 0.249 µM] | activity change, negative = cytotoxicity [8] -8.51% [at 0.249 µM] | activation [15] -1.8% [at 0.349 µM] | activity change, negative = inhibition [16] -4.66% [at 0.349 µM] | activity change, negative = inhibition [9] 2.66% [at 0.349 µM] | activation [17] 10.6% [at 0.349 µM] | activation [10] 0.37% [at 0.349 µM] | activity change, negative = inhibition [18] 1.84% [at 0.348 µM]

CCOC(=O)NC(O)C(Cl)(Cl)Cl (configuration not stated)
inactive: Potency [1] | Potency [2] | Potency [3] | Potency [4] | Potency [5] | Potency [6] | Potency [7] | Potency [11] | Potency [12] | Potency [13] | Potency [14] | Potency [15] | Potency [16] | Potency [9] | Potency [10] | Potency [18]

c1ccc2nc(N3CCNCC3)ccc2c1
inactive: Potency [1] | Potency [2] | Potency [3] | Potency [4] | Potency [5] | Potency [6] | Potency [7] | Potency [13] | Potency [15] | Potency [16] | Potency [9] | Potency [10] | Potency [18]

CC1CN1P(=O)(N1CC1C)N1CC1C (configuration not stated)
inactive: Potency [1] | Potency [2] | Potency [3] | Potency [4] | Potency [5] | Potency [6] | Potency [7] | Potency [11] | Potency [12] | Potency [13] | Potency [14] | Potency [15] | Potency [16] | Potency [10] | Potency [18]
